Inconclusive results are not listed. Some compounds were tested as several samples or in several runs, with calls that do not always agree. Calls of active or inactive are those of the source. The calls were made as follows, unless noted: active = hit-call score of the fitted dose curve at least 0.9, where 1 is the maximum; inactive = score below 0.9.
What was measured:
[1] = read-out: E-selectin (Homo sapiens) (UniProt P16581); assay: BSK_SAg_Eselectin: BioMAP Diversity Plus: SAg Assay for Eselectin Biomarker Activity (AID 2283091); settings: primary human HUVEC with PBMC; actives raise or lower the signal
Summary of the method: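 HUVEC co-cultured with PBMC, compound dosed then read at 24 h; E-selectin measured by ELISA. Activity fitted bidirectionally against DMSO as negative control and baseline.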

[2] = read-out: Monokine induced gamma interferon (MIG), CXCL9 (gene 4283); assay: BSK_SAg_MIG: BioMAP Diversity Plus: SAg Assay for Monokine induced gamma interferon (MIG) Biomarker Activity (AID 2283092); settings: primary human HUVEC with PBMC; actives raise or lower the signal
Summary of the method: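 Endothelial cells and PBMC were co-cultured, exposed to test chemicals, and sampled 24 h later. MIG was measured by ELISA, and responses were fitted in both directions relative to DMSO.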

[3] = BSK_SAg_PBMCCytotoxicity: PBMC Cytotoxicity Assessment in the BioMAP Diversity Plus: SAg Assay (AID 2283093); settings: primary human HUVEC with PBMC;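 also: PBMC viability measured as Alamar Blue reduction fluorescence at 546/580 nm; fitted both ways against DMSO so a hit may be loss or gain of signal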;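 as to AC50: PBMC superantigen activated with SEB plus TSST-1 one hour after compound addition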
Summary of the method: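 Alamar Blue reduction (6 h, 546/580 nm) reports PBMC cytotoxicity after 90 h superantigen activation (SEB, TSST-1; 20 ng/mL final each) with 1 h compound pre-treatment. Gain or loss of signal fitted versus DMSO.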

[4] = read-out: Interleukin-8 (IL8), CXCL8 (gene 3576); assay: BSK_SAg_IL8: BioMAP Diversity Plus: SAg Assay for Interleukin-8 (IL8) Biomarker Activity (AID 2283094); settings: primary human HUVEC with PBMC; actives raise or lower the signal
Summary of the method: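 Primary human endothelial cells with PBMC, exposed 24 h; IL-8 determined by ELISA, analysed bidirectionally relative to DMSO.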

[5] = BSK_SAg_Proliferation: Cell Proliferation Assessment in the BioMAP Diversity Plus: SAg Assay (AID 2283095); settings: primary human HUVEC with PBMC;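 also: relative cell number as total protein by SRB absorbance in sub-confluent culture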
Summary of the method: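 A human primary co-culture of umbilical vein endothelium and blood mononuclear cells receives compound; relative cell number is quantified at 96 h by SRB staining and 560 nm absorbance, with DMSO-referenced bidirectional curve fitting.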

[6] = BSK_SAg_SRB: Viability Assessment in the BioMAP Diversity Plus: SAg Assay (AID 2283096); settings: primary human HUVEC with PBMC;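 also: cells read one day after compound addition; hits may be either gain or loss of signal compared with DMSO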
Summary of the method: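 This overt-cytotoxicity endpoint quantifies protein in human endothelial/PBMC co-cultures at 24 h using SRB absorbance (560 nm) after trichloroacetic acid fixation. Values reflect signal change from the DMSO negative control, fitted bidirectionally.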

[7] = target: human CYP19A1, CYP19A1 (gene 1588) (UniProt P11511); assay: NVS_ADME_hCYP19A1: NovaScreen (NVS) CYP450-related Enzyme Activity (ADME) Assay for human CYP19A1 (AID 2283098; active = hit-call score of the fitted dose curve at least 0.9, where 1 is the maximum;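 as to AC50: potency for inhibitors seen as loss of fluorescent enzyme signal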)
Summary of the method: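 Compounds were first screened at 10 uM in duplicate against purified enzyme, with a fluorogenic substrate and fluorescence intensity detection after 0.5 h. Inhibition appears as reduced signal against acetonitrile control.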

[8] = target: human CYP1A1, CYP1A1 (gene 1543) (UniProt P04798); assay: NVS_ADME_hCYP1A1: NovaScreen (NVS) CYP450-related Enzyme Activity (ADME) Assay for human CYP1A1 (AID 2283100; active = hit-call score of the fitted dose curve at least 0.9, where 1 is the maximum)
Summary of the method: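 Cell-free fluorescence assay of recombinant human CYP1A1 activity with a specific substrate, read 1 h after dosing. Compounds were screened in duplicate at 10 uM, then hits tested in concentration-response up to 20 uM; acetonitrile served as baseline.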

[9] = target: human CYP2B6, CYP2B6 (gene 1555) (UniProt P20813); assay: NVS_ADME_hCYP2B6: NovaScreen (NVS) CYP450-related Enzyme Activity (ADME) Assay for human CYP2B6 (AID 2283101; active = hit-call score of the fitted dose curve at least 0.9, where 1 is the maximum)
Description: NVS_ADME_hCYP2B6 is a biochemical, single-readout assay that uses extracted gene-proteins in a cell-free assay. Measurements were taken 1 hour after chemical dosing in a 96-well plate.NVS_ADME_hCYP2B6 is one of one assay component(s) measured or calculated from the NVS_ADME_hCYP2B6 assay. It is designed to make measurements of enzyme activity, a form of enzyme reporter, as detected with fluorescence intensity signals by Fluorescence technology.Data from the assay component NVS_ADME_hCYP2B6 was analyzed into 1 assay endpoint. This assay endpoint, NVS_ADME_hCYP2B6, was analyzed in the positive analysis fitting direction relative to Acetonitrile as the negative control and baseline of activity. Using a type of enzyme reporter, loss-of-signal activity can be used to understand changes in the enzymatic activity as they relate to the gene CYP2B6. Furthermore, this assay endpoint can be referred to as a primary readout, because this assay has produced multiple assay endpoints where this one serves a enzymatic activity function. To generalize the intended target to other relatable targets, this assay endpoint is annotated to the cyp intended target family, where the subfamily is xenobiotic metabolism.
Binding assays used specific radioligands (tritiated, iodinated) with non-radioactive competitive displacement ligands in agonist or antagonist protocols (as indicated) and various reference compounds and inhibitors to titrate specific binding to receptors and transporters. Most enzyme assays (CYPs, kinases, phosphatases, proteases, HDACs) used recombinant protein and specific substrates (fluorescence mostly, some colorimetric and radioactive) and inhibitors, followed by a biochemical separation of substrate and product. All assays for the biochemical HTS were initially run in duplicate at a single concentration (10 uM for CYP450 assays and 25 uM for all others). […] Each assay was run with positive and negative controls, and concurrent controls on every plate. The follow-up (secondary) screen tested active chemical-pairs in concentration series, as well as a few additional assays not tested in the primary screen, some selected negative inactives, and several cases re-run in the concentration series for confirmatory purposes.

[10] = target: human CYP2A6, CYP2A6 (gene 1548) (UniProt P11509); assay: NVS_ADME_hCYP2A6: NovaScreen (NVS) CYP450-related Enzyme Activity (ADME) Assay for human CYP2A6 (AID 2283099; active = hit-call score of the fitted dose curve at least 0.9, where 1 is the maximum)
Summary of the method: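 Cell-free fluorescence readout of recombinant human CYP2A6 expressed in insect cells, read 0.5 h after dosing; loss of signal versus acetonitrile negative control. Primary screen in duplicate at 10 uM; actives re-run in concentration-response up to 20 uM.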

Measured: AC50

Chain of human CYP2B6, CYP2B6 (gene 1555) (P20813 whole entry, looked up): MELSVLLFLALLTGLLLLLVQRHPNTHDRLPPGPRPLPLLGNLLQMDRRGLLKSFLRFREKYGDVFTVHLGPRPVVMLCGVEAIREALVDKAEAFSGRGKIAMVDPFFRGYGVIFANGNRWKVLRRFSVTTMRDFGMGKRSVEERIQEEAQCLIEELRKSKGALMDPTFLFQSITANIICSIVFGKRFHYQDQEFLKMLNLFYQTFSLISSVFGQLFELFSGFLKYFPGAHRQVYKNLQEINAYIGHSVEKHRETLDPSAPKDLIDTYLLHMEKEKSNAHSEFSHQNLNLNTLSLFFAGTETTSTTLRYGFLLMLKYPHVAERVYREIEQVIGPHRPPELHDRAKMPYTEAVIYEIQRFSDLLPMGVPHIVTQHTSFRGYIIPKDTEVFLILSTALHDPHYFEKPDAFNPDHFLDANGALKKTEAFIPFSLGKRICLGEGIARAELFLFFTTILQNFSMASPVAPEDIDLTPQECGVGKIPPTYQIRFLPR
Chain of human CYP19A1, CYP19A1 (gene 1588) (P11511 whole entry, looked up): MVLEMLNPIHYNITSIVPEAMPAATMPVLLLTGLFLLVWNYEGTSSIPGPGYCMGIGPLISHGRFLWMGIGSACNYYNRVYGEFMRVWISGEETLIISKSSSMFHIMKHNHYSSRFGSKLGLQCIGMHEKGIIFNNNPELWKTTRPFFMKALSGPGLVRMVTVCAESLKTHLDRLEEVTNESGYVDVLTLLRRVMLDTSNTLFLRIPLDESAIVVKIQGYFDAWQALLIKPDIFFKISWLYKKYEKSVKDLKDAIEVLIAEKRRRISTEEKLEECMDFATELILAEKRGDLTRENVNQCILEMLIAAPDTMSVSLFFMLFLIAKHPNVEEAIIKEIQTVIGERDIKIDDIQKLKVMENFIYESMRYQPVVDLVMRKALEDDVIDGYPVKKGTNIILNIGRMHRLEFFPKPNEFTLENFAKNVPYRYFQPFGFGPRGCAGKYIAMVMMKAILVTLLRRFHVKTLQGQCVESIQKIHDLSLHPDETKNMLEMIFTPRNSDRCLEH
Chain of E-selectin (Homo sapiens) (P16581 whole entry, looked up): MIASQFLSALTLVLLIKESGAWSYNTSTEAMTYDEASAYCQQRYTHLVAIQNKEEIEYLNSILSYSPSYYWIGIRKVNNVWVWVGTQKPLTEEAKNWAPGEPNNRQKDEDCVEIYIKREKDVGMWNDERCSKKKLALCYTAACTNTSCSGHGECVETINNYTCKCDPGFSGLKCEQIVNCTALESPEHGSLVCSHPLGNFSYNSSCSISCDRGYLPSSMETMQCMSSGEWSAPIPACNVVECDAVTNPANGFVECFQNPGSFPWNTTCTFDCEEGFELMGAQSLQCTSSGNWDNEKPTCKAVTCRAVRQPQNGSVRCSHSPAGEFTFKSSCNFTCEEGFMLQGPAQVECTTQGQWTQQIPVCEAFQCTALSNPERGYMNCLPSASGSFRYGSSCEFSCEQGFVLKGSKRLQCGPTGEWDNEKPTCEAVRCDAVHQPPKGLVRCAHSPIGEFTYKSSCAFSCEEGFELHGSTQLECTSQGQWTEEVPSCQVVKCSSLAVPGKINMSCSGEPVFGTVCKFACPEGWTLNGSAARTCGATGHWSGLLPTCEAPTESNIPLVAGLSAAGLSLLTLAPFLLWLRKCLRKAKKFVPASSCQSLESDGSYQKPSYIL
Chain of human CYP1A1, CYP1A1 (gene 1543) (P04798 whole entry, looked up): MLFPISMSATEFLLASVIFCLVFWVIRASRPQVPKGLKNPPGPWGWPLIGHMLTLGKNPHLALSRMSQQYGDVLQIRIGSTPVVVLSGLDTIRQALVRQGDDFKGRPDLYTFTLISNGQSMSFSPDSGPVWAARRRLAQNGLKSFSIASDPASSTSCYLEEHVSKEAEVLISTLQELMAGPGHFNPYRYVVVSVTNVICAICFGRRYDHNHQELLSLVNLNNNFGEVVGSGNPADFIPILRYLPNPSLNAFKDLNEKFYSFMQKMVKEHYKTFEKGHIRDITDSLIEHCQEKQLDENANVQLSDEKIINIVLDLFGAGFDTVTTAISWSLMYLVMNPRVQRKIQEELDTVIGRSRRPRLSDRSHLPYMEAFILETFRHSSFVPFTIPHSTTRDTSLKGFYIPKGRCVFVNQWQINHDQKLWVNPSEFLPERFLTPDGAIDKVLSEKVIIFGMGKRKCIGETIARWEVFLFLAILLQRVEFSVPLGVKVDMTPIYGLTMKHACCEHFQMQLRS
Chain of human CYP2A6, CYP2A6 (gene 1548) (P11509 whole entry, looked up): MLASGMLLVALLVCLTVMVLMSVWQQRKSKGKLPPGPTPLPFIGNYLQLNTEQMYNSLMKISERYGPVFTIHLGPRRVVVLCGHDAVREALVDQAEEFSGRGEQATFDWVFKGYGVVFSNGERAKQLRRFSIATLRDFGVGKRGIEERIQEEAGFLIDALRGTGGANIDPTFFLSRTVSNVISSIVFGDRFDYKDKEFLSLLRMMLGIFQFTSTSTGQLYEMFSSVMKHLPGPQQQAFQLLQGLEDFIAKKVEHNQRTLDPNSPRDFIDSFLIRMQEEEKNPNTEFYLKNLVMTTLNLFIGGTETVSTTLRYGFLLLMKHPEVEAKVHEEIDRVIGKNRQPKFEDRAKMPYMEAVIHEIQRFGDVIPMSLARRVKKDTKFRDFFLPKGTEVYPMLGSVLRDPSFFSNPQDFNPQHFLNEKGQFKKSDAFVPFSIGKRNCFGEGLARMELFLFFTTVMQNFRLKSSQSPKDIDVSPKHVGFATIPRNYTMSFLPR

COc1cc(OC)nc(NC(=O)NS(=O)(=O)c2ncccc2C(=O)N(C)C)n1
inactive: [1] | [2] | [3] | [4] | [5] | [6]

CC(=O)C(Cl)C(=O)N(C)C (stereo not given)
active: [1] 25.4 µM | [3] 7.81 µM | [4] 14.1 µM | [5] 20 µM
inactive: [2]

O=C(O)C(F)(F)C(F)(F)C(F)(F)C(F)(F)C(F)(F)C(F)(F)F
inactive: [1] | [2] | [3] | [4] | [5] | [6]

CC(C)CCCCCCOC(=O)c1ccccc1C(=O)OCCCCCCC(C)C
active: [1] 0.016 µM
inactive: [2] | [3] | [4] | [5]

BrCCBr
inactive: [1] | [2] | [3] | [4] | [5]

COP(=S)(OC)Oc1cc(Cl)c(Cl)cc1Cl
inactive: [2] | [3] | [4] | [5]
active: [1] 5.51 µM

CC(=O)OC(c1ccccc1)C(Cl)(Cl)Cl (stereo not given)
active: [4] 13.4 µM
inactive: [2] | [3] | [4] | [5]

Cn1sc(Cl)cc1=O
active: [3] 16.9 µM | [4] 20 µM | [5] 6.46 µM
inactive: [2]

O=C(Nc1ccc2[nH]ccc2c1)c1cc2cc(F)ccc2n1Cc1cccc(F)c1
active: [2] 12.7 µM | [3] 9.98 µM | [4] 6.87 µM | [5] 6.62 µM | [6] 14.6 µM

CC(C)c1ccc(CO)cc1
inactive: [2] | [3] | [4] | [5] | [6]

O=C(O)C(Cl)(Cl)Cl
inactive: [2] | [3] | [4] | [5]

O=C1C(Cl)=C(Cl)C(=O)c2ccccc21
active: [7] 7.68 µM

Nc1ncc([N+](=O)[O-])s1
inactive: [2] | [3] | [4] | [5]

COC(=O)Cc1ccccc1
inactive: [2] | [3] | [4] | [5]

CCOP(=S)(OCC)SCCS(=O)(=O)CC
inactive: [2] | [3] | [4] | [5]

CCC[CH2][Sn]([Cl])([Cl])[Cl]
inactive: [7]

CCNc1nc(NC(C)(C)C)nc(SC)n1
inactive: [2] | [3] | [4] | [5]

CC(=O)[O][Hg][c]1ccccc1
active: [2] 1.78 µM | [3] 0.318 µM | [4] 11.9 µM | [5] 0.259 µM | [8] 16 µM | [9] 6.73 µM

CC12CC1(C)C(=O)N(c1cc(Cl)cc(Cl)c1)C2=O (stereo not given)
inactive: [2] | [3] | [4] | [5] | [6]

CCC(=O)C(CC(C)N(C)C)(c1ccccc1)c1ccccc1 (stereo not given)
inactive: [2] | [3] | [4] | [5]

Cc1ccccc1N
inactive: [2] | [3] | [4] | [5] | [6]

CN(C)N=O
inactive: [2] | [3] | [4] | [5] | [6]

C(=NC1CCCCC1)=NC1CCCCC1
active: [2] 12.6 µM | [3] 16.5 µM | [4] 3.97 µM | [5] 0.499 µM | [6] 30 µM

CCOP(=S)(OCC)Oc1nc(Cl)c(Cl)cc1Cl
active: [3] 34.3 µM | [4] 20 µM | [5] 34.4 µM
inactive: [2]

COP(=S)(OC)Oc1ccc(Sc2ccc(OP(=S)(OC)OC)cc2)cc1
inactive: [2] | [3]
active: [4] 9.59 µM | [5] 28.8 µM

COP(=S)(OC)Oc1c(Cl)cc(C)cc1Cl
inactive: [2] | [3] | [4] | [6]
active: [5] 31.6 µM

[O-][Cl+2]([O-])O
active: [7] 5.58 µM

O=C(O)CCC(F)(C(F)(F)F)C(F)(F)F
inactive: [2] | [3] | [4] | [5] | [6]

CC(C)(C)CC(C)(C)c1ccc(O)cc1
active: [2] 10.7 µM | [3] 8.43 µM | [4] 10.2 µM | [5] 5.84 µM | [6] 11.3 µM | [9] 6.7 µM

O=S(=O)(c1ccc(Cl)cc1)c1ccc(Cl)cc1
inactive: [2] | [3] | [4] | [5]
active: [9] 2.89 µM

O=C(OC1CCCCC1)c1ccccc1C(=O)OC1CCCCC1
active: [2] 29.8 µM | [3] 20.9 µM | [4] 20.9 µM | [5] 17.3 µM | [6] 20.9 µM

OCc1ccco1
inactive: [2] | [3] | [4] | [7]
active: [5] 26.7 µM

Oc1cccc2cccnc12
inactive: [2] | [4] | [7]
active: [3] 3.57 µM | [5] 4.71 µM

ClC1=C(Cl)[C@]2(Cl)[C@H]3[C@H]([C@H]4C=C[C@H]3C4)[C@@]1(Cl)C2(Cl)Cl
inactive: [2] | [4]
active: [3] 20 µM | [5] 20 µM

O=c1[nH]c(=O)[nH]c(=O)[nH]1
inactive: [2] | [3] | [5] | [6]
active: [4] 32.6 µM

Fc1ccc(C2(Cn3cncn3)OC2c2ccccc2Cl)cc1 (stereo not given)
active: [7] 1.86 µM

CC1(C)CCC(Cc2ccc(Cl)cc2)C1(O)Cn1cncn1 (stereo not given)
inactive: [8]

CCCCCCCCc1ccc(O)cc1
inactive: [10]
active: [2] 35.6 µM | [3] 29 µM | [4] 32.2 µM | [5] 19.3 µM | [6] 38.2 µM

— PubChem BioAssay (EPA / NIEHS)
